This is a sample that favours compounds with a hit; in the whole collection about 2.1% have one here.
Abeta yeast res = compounds reversing amyloid beta toxicity in yeast. 0.063% of 410,000 active. yeast expressing A-beta42, growth rescue, OD600, 48 h; response scale: 0% DMSO, 100% iron-clioquinol control. Potency, µM (titrated, usually from 46.1 µM), actives largely listed as activators; note: nearly all actives have a fitted effect of over 55% in size
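Growth rescue measured by 600 nm absorbance after 48 h yeast culture at 30 C with compound. Values normalized between DMSO and an equimolar ferric chloride plus clioquinol control.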
FUS yeast rescue = rescues growth of FUS-expressing yeast; Potency, µM (top dose mostly 76.6 µM), usual class: activators; AID 1347120; 0.24% of 390,000 active; S. cerevisiae FUS-expressing, growth rescue, OD600, 24 h;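 note: plate controls were DMSO vehicle for no effect and reference control for full effect; nearly all actives have a fitted effect of over 55% in size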
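Quantitative HTS measuring growth restoration of FUS-toxic yeast. Galactose-induced cells (OD 0.005) were exposed 24hr at 30C to compounds at several concentrations, then absorbance at 600 nm was recorded.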
TDP43 rescue = rescues yeast growth from TDP-43 toxicity | TDP-43 expressing yeast growth rescue, BacTiter-Glo, 24 h | Potency, µM (titrated, usually from 46.1 µM), for inactives: at the top dose growth rescue (activation), usual class: activators | 1.8% of 410,000 active; note: % of control where 0% means no effect; nearly all actives have a fitted effect of over 50% in size
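In this qHTS, compounds that restore growth of yeast expressing TDP-43 appear as activators. Cells (OD600=0.02, galactose medium, raffinose-pregrown) are incubated with compound 24 hr at 30 deg C and growth is quantified by BacTiter-Glo.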
aSyn yeast inh = inhibitors of alpha-synuclein toxicity in yeast | Yeast expressing alpha-synuclein, growth rescue, BacTiter-Glo, 24 h | 0.14% of 370,000 active | Potency, µM (titrated, usually from 46.1 µM), for the others: top-dose growth rescue (activation), actives largely listed as activators; note: % of control where 0% means no effect; nearly all actives have a fitted effect of over 65% in size
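Rescue of yeast growth: cells expressing toxic alpha-synuclein, induced in galactose at OD600 0.02, incubated with compound 24 h at 30 C. ATP luminescence quantified growth; inhibitors of toxicity appear as activators.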
Active calls of the source: *; i = inactive; ? = inconclusive; · = not tested or not shown; [ ] = dose if it differs, or a comment. Calls come from the whole dose curve; as a rule, active = well fitted curve in the direction sought with a large enough effect; inconclusive = small, poorly fitted or top-dose-only effect, or another doubt; inactive = no such curve, though single readings can be large; an effect the other way counts as inactive or inconclusive. Potency is the fitted concentration of half-maximal effect.

SMILES | Abeta yeast res | FUS yeast rescue | TDP43 rescue | aSyn yeast inh
Cc1cc2c(cc1S(=O)(=O)NCc1ccccc1)NC(=O)CO2 | i | i | -12% | -3%
CC(=O)Nc1ccc(S(=O)(=O)N=S(C)(C)=O)cc1 | i | i | -4% | -6%
CCOC(=O)C1=C(C)N(CCCCCC(=O)O)C(=O)NC1c1ccc(Cl)cc1 (configuration not stated) | i | i | 0% | 16%
C=CC[C@@H](CC(=O)N[C@H](CO)Cc1ccccc1)C(=O)N[C@H](COC(=O)[C@@H](CC=C)Cc1ccc(F)cc1)C(C)(C)C | i | 16µM* | 17% | -10%
O=C(Nc1ccccc1Cl)c1cc(C2CCCN(C(=O)CCc3ccccc3)C2)on1 (configuration not stated) | i | i | ? | 3%
Nc1n[nH]c2cc(=O)n(-c3ccc(Cl)cc3)nc12 | i | i | 6% | 4%
Cc1ccc(-c2nc3ccc(C)cn3c2Cc2cccc(Cl)c2)cc1 | i | i | 21% | -1%
CCN(CC)c1ccc(NC(=O)CCCCCN2C(=O)c3ccccc3C2=O)cc1 | i | i | 4% | 0%
CN(C)C(=O)c1cccc(-c2cnc3c(NC=O)cc(-c4cccc(C(F)(F)F)c4)cn23)c1 | i | 28µM* | 0% | -2%
Nn1cc(-c2ccccc2)nc1SCC(=O)NCC(F)(F)F | i | i | 7% | -3%
CC(C)COC(=O)c1cccc2c1-c1ccccc1/C2=N\O | i | i | ? | -18%
O=C(Nc1nc(-c2ccccn2)cs1)c1cc(Cl)ccc1[N+](=O)[O-] | 13µM* | i | ? | ?
COc1ccc2[nH]c3c(c2c1)CCN1C(=O)C(CC(=O)NCC24CC5CC(CC(C5)C2)C4)C[C@H](C(=O)N(C(C)C)C(C)C)[C@@]31C (some centres not stated) | i | ? | 11µM* | -15%
Cc1cc(CNC(=O)COc2cc(F)ccc2[N+](=O)[O-])c2ccccc2n1 | i | i | · | -7%
Cc1cccc(CS(=O)(=O)c2ncc(Cl)c(C(=O)Nc3c(C)cccc3C)n2)c1 | i | ? | ? | 2%
O=C(COc1ccc(Cl)cc1)Nc1nnc(-c2ccc3c(c2)CCCC3)o1 | i | i | ? | 29%
Cc1cc(C(=O)NNC(=S)NC(=O)/C=C/c2ccccc2Cl)n[nH]1 | i | 13µM* | 10% | 9%
CSc1ncnc2c1cnn2-c1ccc(C)cc1C | i | i | 18µM* | -8%
CCOC(=O)Nc1ccc2c(c1)C(=NNC(=S)NC)c1ccccc1-2 | i | i | 25µM* | -12%
Cc1cccc(C)c1NC(=O)CC1SC2=NCCN2C1=O (configuration not stated) | i | i | 13% | -1%
COc1cccc(-c2nc(SCC(=O)Nc3ccc4c(c3)OCCO4)c(-c3ccc(C)cc3)[nH]2)c1 | i | ? | 20µM* | ·
O=C(O)c1ccc(Nc2nc(-c3ccccc3)cs2)cc1 | i | i | 1% | 13%
O=C(N/N=C/C(Br)=C/c1ccccc1)C(O)c1ccccc1 (configuration not stated) | i | i | -7%[1.82 µM] | 0%
Cc1[nH]c2c(Br)cccc2c1[C@H]1[C@@H](CC#N)C1(C)C | i | i | 22µM* | -21%
CC1=CC(c2ccccc2)NC(=S)N1 (configuration not stated) | i | · | 5% | -1%
SMILES | Abeta yeast res | FUS yeast rescue | TDP43 rescue | aSyn yeast inh
Cc1ccc(Cn2c(-c3ccccc3)nc3ccccc32)cc1 | i | i | 25µM* | ·
CC(=O)Nc1ccc(-c2sc(Nc3cccc4ccccc34)n[n+]2-c2ccccc2)cc1 | i | 32µM* | -4% | 18%
COCCN(C(=O)CSc1nnc(C)n1Cc1ccccc1)c1c(N)n(CC(C)C)c(=O)[nH]c1=O | i | i | 18%[9.22 µM] | 5%
Cc1cccc(OCCCSc2nc3ccccc3[nH]2)c1 | i | i | 20µM* | -16%
O=[N+]([O-])c1ccc(Nc2ccc(F)cc2)nc1 | i | i | 22% | -17%
COc1ccc([C@H]2CC(=O)C=C(c3ccc(C(F)(F)F)c(C(F)(F)F)c3)C2)cc1OC | i | i | 6% | 12%
CCOC(=O)Nc1ccc2c(c1)N(C(=O)CCN1CCOCC1)c1ccccc1S2=O (configuration not stated) | i | i | -9% | 7%
CN(Cc1ccccc1)C(=O)c1oc(=O)c2ccccc2c1-c1ccccc1 | i | · | 14µM* | 5%
CCN(CC)c1nc(SCC(=O)O)nc(N(CC)CC)n1 | i | i | 6% | 1%
CC(=O)Oc1oc(-c2ccccc2)nc1C=Nc1ccccc1 | i | · | -86% | -11%
CC(=O)NC(C)(c1ccccc1)c1nc(-c2csc3ccccc23)cs1 (configuration not stated) | i | ? | 35µM* | 7%
Cc1coc2cc3oc(=O)c(CCC(=O)N4CCCCC4)c(C)c3cc12 | i | i | 22µM* | ·
O=C1C(=O)c2ccc(-c3ccccc3)cc2-c2ccccc21 | i | i | 3.5µM* | -36%
CC1(C(=O)NCc2ccc(Cl)cc2)CCN1C(=O)Cc1ccc(Cl)cc1Cl (configuration not stated) | i | i | 32µM* | ?
O=C(CCOc1ccccc1)Nc1ccccc1 | i | i | 14% | 2%
CCCCCCCCN1[C@@H](CC(=O)O)c2cc(C(F)(F)F)ccc2S1(=O)=O | i | i | ? | -26%
COc1ccc(C2C3=C(N=C4SCC(=O)N42)c2ccccc2CC3)cc1OC (configuration not stated) | i | 35µM* | -25% | 1%
COc1ccc2c(c1)C1=NN(/C(C)=C/C(C)=O)C(c3ccc(F)cc3)C1CC2 (configuration not stated) | i | · | 22µM* | 7%
O=C(c1ccc2c(=O)n(CCc3ccccc3)c(=O)[nH]c2c1)N1CCN(C(=O)c2ccco2)CC1 | · | · | · | -3%
CCOc1cccc(NC(=O)C2CC(=O)N(C)C(=Nc3ccccc3)S2)c1 (configuration not stated) | ? | i | ? | 20µM*
CCOC(=O)c1ccc(C(=O)OCC)c(NC(=S)Nc2ccc([N+](=O)[O-])cc2OC)c1 | i | i | 18µM* | -16%
Cc1csc(NC(=O)c2ccc(COc3cccc(Cl)c3)o2)n1 | · | i | · | ·
CCCCS(=O)(=O)c1oc(-c2ccc(F)cc2)nc1S(=O)(=O)c1ccccc1 | i | i | 14µM* | ·
CC1(OC(=O)c2cccs2)C(=O)C=C2C=C(C3CC3)OC=C2C1=O (configuration not stated) | i | i | 20µM* | -6%
CCCNC(=O)c1onc(CSc2ccc(Cl)cc2)c1C(=O)NCC1CC1 | i | i | 0% | -6%
Cc1cccc(Nc2ncnc3onc(-c4cccc(Cl)c4)c23)c1C | i | ? | 13µM* | -2%
COC(=O)c1cccc2c1-c1ccccc1/C2=N/O | i | i | 13µM* | -20%
Cc1c(CCC(=O)N2CCC[C@H]2C(=O)O)c(=O)oc2cc3oc4c(c3cc12)CCCC4 | i | ? | 20µM* | 12%
COc1ccc2c(c1)OC[C@H]1[C@H]2N2C(=O)c3ccc(C)cc3NC(=O)[C@@]2(C)[C@H]1c1ccccc1 | i | ? | 1% | -1%
